Experimental data published in PubChem BioAssay (NCI).
About 83,000 compounds went through this panel and 20% of them were active in at least one assay; those are over-represented in the sample as a whole.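 Single-concentration screen, 48 h exposure, 96-well plates. Endpoint: percent growth. Below 10 = active.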 Activity calls are given as the source filed them.

How the values were obtained:
Experiment in all cases: NCI-60 one-dose screen, 48 h (100 = growth as untreated, 0 = no growth, -100 = all killed)
[1] = system: NCI-H23 lung; details: 10 µM unless noted
[2] = system: NCI-H226 lung; details: 10 µM unless noted
[3] = system: NCI-H322M lung; details: 10 µM unless noted
[4] = system: NCI-H460 lung; details: 10 µM unless noted
[5] = system: HOP-92 NSCLC; details: 10 µM
[6] = system: NCI-H522 lung; details: 10 µM
[7] = system: A549/ATCC NSCLC; details: 10 µM unless noted
[8] = system: 786-0 renal; details: 10 µM unless noted
[9] = system: COLO 205 colon; details: 10 µM unless noted
[10] = system: DU-145 prostate; details: 10 µM unless noted
[11] = system: K-562 leukemia; details: 10 µM unless noted
[12] = system: MALME-3M melanoma; details: 10 µM unless noted
[13] = system: MDA-MB-231 breast; details: 10 µM unless noted
[14] = system: RXF 393 renal; details: 10 µM unless noted
[15] = system: SF-268 CNS; details: 10 µM unless noted
[16] = system: SF-295 CNS; details: 10 µM unless noted
[17] = system: SF-539 CNS; details: 10 µM unless noted
[18] = system: UACC-257 melanoma; details: 10 µM unless noted
[19] = system: M14 melanoma; details: 10 µM unless noted

Measured: growth

CCN(CC)CCCC(C)Nc1c(C)cnc2cc(Cl)c(C)cc12 (centres undefined)
active: [11] 3.57% | [19] 7.11%
inactive: [1] 91.9% | [2] 96.2% | [3] 87.6% | [4] 90.2% | [5] 70.4% | [6] 82.3% | [7] 103% | [8] 64.7% | [9] 72.2% | [10] 91.7% | [12] 110% | [13] 73.5% | [14] 69.3% | [15] 87.6% | [16] 84.8% | [17] 72.3% | [18] 112%

COC(=O)c1ccc2[nH]c(O)c(C(=Nc3ccc(N(C)C(=O)CN4CCN(C)CC4)cc3)c3ccc([N+](=O)[O-])cc3)c2c1
inactive: [1] 57.3% | [2] 55.8% | [3] 41.9% | [4] 48.5% | [5] 63.6% | [6] 34.3% | [7] 72.8% | [8] 33.1% | [9] 43.8% | [10] 47.3% | [13] 70.2% | [14] 33.9% | [15] 45.3% | [16] 55.2% | [17] 38.9% | [18] 85.4% | [19] 32.1%
active: [11] 1.99% | [12] -1.29%

O=C1/C(=N\c2cc(=O)[nH]n2S(=O)(=O)c2ccccc2)Nc2ccccc21
inactive: [1] 107% | [2] 92.4% | [3] 105% | [4] 105% | [5] 89.6% | [6] 96.7% | [7] 111% | [8] 106% | [9] 114% | [10] 108% | [11] 98.7% | [12] 95.1% | [13] 96.5% | [14] 101% | [15] 97.6% | [16] 101% | [17] 94.8% | [18] 123% | [19] 91.1%

C/C(=N\Nc1ccc(Cl)cn1)c1ccccn1
inactive: [1] 11.6% | [5] 29% | [10] 18.2% | [13] 31% | [14] 19.4% | [15] 11.9%
active: [2] -8.37% | [3] 9.31% | [4] 0.782% | [6] 6.6% | [7] 6.73% | [8] 8.74% | [9] 9.59% | [11] 5.63% | [12] 2.78% | [16] -1.75% | [17] -14% | [18] -11.4%

CCC(C)C1NC(=O)C(CC(C)C)NC(=O)C(C)NC(=O)C(C(C)C)NC(=O)C(CCCCN)NC(=O)C(CC(C)C)NC(=O)C(C(C)C)NC(=O)[C@H](C)NC(=O)C(C(C)CC)NC(=O)C(CCCN=C(N)N)NC(=O)C(CCCCN)NC(=O)C(CCCN=C(N)N)NC(=O)C(CCCCN)NC(=O)C([C@H](C)CC)NC(=O)C(CCCCN)NC1=O (some centres undefined)
inactive: [2] 44.9% | [3] 64.9% | [7] 22.3% | [8] 10.5% | [10] 23.8% | [12] 15.2% | [14] 33% | [15] 20.3% | [16] 21.4% | [17] 67.2% | [19] 17.7%
active: [1] 8.22% | [4] 4.91% | [5] -21.8% | [6] -5.53% | [9] -73% | [11] 8.83% | [13] -0.693% | [18] 1.31%

CC/C(=N\Nc1nc2ccccc2n1C)c1ccccn1
active: [1] 7.14% | [2] -0.758% | [4] 1.28% | [7] 2.95% | [8] 2.44% | [11] 8.28% | [12] 9.46% | [14] 2.73% | [15] 3.39% | [16] -19.8% | [17] -6.18% | [18] -0.857%
inactive: [3] 21% | [5] 29.2% | [6] 18.7% | [9] 21.9% | [10] 11.8% | [13] 20.8%

CCCCCCCCCCCCCCCCCC1=NCCN1CCNC(C)=O
inactive: [1] 93% | [2] 100% | [3] 90.6% | [4] 50.5% | [5] 62.1% | [6] 98.8% | [7] 79.3% | [8] 92.3% | [9] 92.6% | [10] 69.7% | [11] 26.4% | [12] 98.9% | [13] 66.3% | [14] 99% | [15] 88.7% | [16] 108% | [17] 86.8% | [18] 108% | [19] 101%

COc1ccc(-c2cc(C#N)c(NNC(C)=O)[nH]2)cc1
inactive: [1] 91.4% | [2] 104% | [3] 117% | [4] 128% | [5] 178% | [6] 107% | [7] 115% | [8] 95.3% | [9] 129% | [10] 123% | [11] 47.5% | [12] 106% | [13] 106% | [14] 118% | [15] 122% | [16] 101% | [17] 112% | [18] 108%

CC(C)(C)C(=O)CCCCCCCC/C=C/CCCC(O)c1ccco1 (centres undefined)
inactive: [1] 102% | [2] 112% | [3] 95.5% | [4] 112% | [5] 79.1% | [6] 120% | [7] 108% | [8] 94.5% | [9] 124% | [10] 102% | [11] 82.4% | [12] 109% | [13] 102% | [14] 99.7% | [15] 106% | [16] 105% | [17] 97.3% | [18] 105%

NC(=O)CC(NC(=O)COc1ccc(Cl)cc1Cl)C(=O)O (centres undefined)
inactive: [1] 101% | [2] 102% | [3] 102% | [4] 104% | [5] 96.4% | [6] 98% | [7] 106% | [8] 108% | [9] 106% | [10] 104% | [11] 103% | [12] 105% | [13] 105% | [14] 108% | [15] 101% | [16] 100% | [17] 111% | [18] 107% | [19] 106%

CCC(C)(C)c1ccc(OCCCCCCN2CCNCC2)cc1
active: [9] -50% | [11] -29%
inactive: [1] 60% | [2] 92.7% | [3] 76.1% | [4] 17.7% | [5] 51.3% | [6] 95.5% | [7] 53.5% | [8] 59.5% | [10] 49.3% | [12] 72% | [13] 78.5% | [14] 35.9% | [15] 78.5% | [16] 84.4% | [17] 61.4% | [18] 75.9% | [19] 65.5%

CC[C@H](Nc1ncnc2nc[nH]c12)c1nc2cccc(NCc3ccc(C(=O)NO)o3)c2c(=O)n1-c1ccccc1
inactive: [1] 98.1% | [2] 109% | [3] 97.4% | [4] 111% | [5] 82.6% | [6] 76.7% | [7] 102% | [8] 94.1% | [9] 115% | [10] 101% | [11] 102% | [12] 77.1% | [13] 113% | [14] 110% | [15] 84.1% | [16] 102% | [17] 100% | [18] 102% | [19] 103%

COc1cccc2c1n([O-])c1cccc(OC)c1[n+]2=O
inactive: [1] 58.8% | [2] 97.8% | [3] 107% | [4] 47.8% | [5] 94.3% | [6] 53.5% | [7] 70.6% | [8] 84.2% | [9] 97.6% | [10] 60.9% | [11] 37.6% | [12] 89.2% | [13] 95.7% | [15] 62% | [16] 120% | [17] 68.4% | [18] 71% | [19] 96%
active: [14] -35.3%

Cc1c(Cc2ccccc2)c(=O)oc2c(C)c(OCC(=O)n3nc(C#N)cc3N)ccc12
inactive: [1] 96.5% | [2] 96.2% | [3] 93.6% | [4] 106% | [5] 89.1% | [6] 79.4% | [7] 106% | [8] 97% | [9] 107% | [10] 104% | [11] 102% | [12] 99.5% | [13] 103% | [14] 119% | [15] 97.1% | [16] 94.7% | [17] 99.3% | [18] 105% | [19] 96.3%

CC(=O)Nc1nc(C)c(C(=O)N/N=C/c2cccs2)s1
inactive: [1] 103% | [2] 86.9% | [3] 111% | [4] 102% | [5] 42.6% | [6] 94.8% | [7] 101% | [8] 94.3% | [9] 101% | [10] 115% | [11] 108% | [12] 117% | [13] 89.3% | [14] 113% | [15] 97% | [16] 96.2% | [17] 99.3% | [18] 109% | [19] 95.7%

Cc1sc(NC(=O)c2ccc(C(C)(C)C)cc2)c(C(=O)O)c1C
inactive: [1] 62.9% | [2] 92.3% | [3] 97.3% | [4] 50.9% | [5] 66.3% | [6] 56.3% | [7] 24.4% | [8] 73.8% | [9] 55.6% | [10] 61.6% | [11] 38.1% | [12] 111% | [13] 105% | [14] 114% | [15] 88.1% | [16] 35.7% | [17] 65.8% | [18] 101% | [19] 107%

Cc1nc(N)sc1C(=O)NCCO
active: [5] -17.9% | [12] -3.05%
inactive: [1] 106% | [2] 97.2% | [3] 127% | [4] 115% | [6] 34.5% | [7] 111% | [8] 129% | [9] 126% | [10] 105% | [11] 145% | [13] 101% | [14] 106% | [15] 98.6% | [16] 108% | [17] 105% | [18] 110% | [19] 112%
